Assays:
Test in all cases: PBM binding z-score (relative to random genomic background probes); higher = stronger binding; sequences stand for … in GC…GCGATTGACAGCGTAGAATGAAGG
[1] = system: FXR:RXRa (NR concentration 270 nM, RXRa partner concentration 90 nM)
Method in brief: (§1)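 Regression normalization was applied to scanned fluorescence from custom Agilent 4×180K protein-binding microarrays. Before scanning, arrays were incubated 1 h with ligand-free nuclear receptor dimers, and binding was detected with antibodies against each partner (one per run). Binding z-scores use the random background probes as reference.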

[2] = system: LXRa:RXRa (NR concentration 270 nM, RXRa partner concentration 90 nM)
Method in brief: as §1

[3] = system: LXRa homodimer (NR concentration 270 nM)
Method in brief: as §1

[4] = system: LXRb:RXRa (NR concentration 270 nM, RXRa partner concentration 90 nM)
Method in brief: as §1

[5] = system: LXRb homodimer (NR concentration 270 nM)
Method in brief: as §1

[6] = system: PPARa:RXRa (NR concentration 270 nM, RXRa partner concentration 90 nM)
Method in brief: as §1

[7] = system: PPARg:RXRa (NR concentration 180 nM, RXRa partner concentration 90 nM)
Method in brief: as §1

[8] = system: PPARg:RXRa 270nM:90nM, anti-RXR (NR concentration 270 nM, RXRa partner concentration 90 nM)
Method in brief: as §1

[9] = system: PPARg:RXRa 30nM:10nM, anti-RXR (NR concentration 30 nM, RXRa partner concentration 10 nM)
Method in brief: as §1

[10] = system: PPARg:RXRa 90nM:30nM, anti-RXR (NR concentration 90 nM, RXRa partner concentration 30 nM)
Method in brief: as §1

[11] = system: PPARg:RXRa DBDmut IVT, anti-RXR (DBD mutation: RXRa K156A/R161A, NR concentration 270 nM, RXRa partner concentration 90 nM)
Method in brief: as §1

[12] = system: PPARg:RXRa IVT, anti-PPARg (NR concentration 270 nM, RXRa partner concentration 90 nM)
Method in brief: as §1

[13] = system: PPARg DBDmut:RXRa IVT, anti-PPARg (DBD mutation: PPARg1 K132A/R137A, NR concentration 270 nM, RXRa partner concentration 90 nM)
Method in brief: as §1

[14] = system: PPARg DBDmut IVT, anti-PPARg (DBD mutation: PPARg1 K132A/R137A, NR concentration 270 nM)
Method in brief: as §1

[15] = system: PPARg homodimer (NR concentration 180 nM)
Method in brief: as §1

[16] = system: PXR:RXRa (NR concentration 270 nM, RXRa partner concentration 90 nM)
Method in brief: as §1

[17] = system: PXR homodimer (NR concentration 270 nM)
Method in brief: as §1

[18] = system: RARa:RXR (NR concentration 270 nM, RXRa partner concentration 90 nM)
Method in brief: as §1

[19] = system: RARa homodimer (NR concentration 270 nM)
Method in brief: as §1

[20] = system: RARb:RXRa (NR concentration 270 nM, RXRa partner concentration 90 nM)
Method in brief: as §1

Sequence | PBM binding z-score [1] | PBM binding z-score [2] | PBM binding z-score [3] | PBM binding z-score [4] | PBM binding z-score [5] | PBM binding z-score [6] | PBM binding z-score [7] | PBM binding z-score [8] | PBM binding z-score [9] | PBM binding z-score [10] | PBM binding z-score [11] | PBM binding z-score [12] | PBM binding z-score [13] | PBM binding z-score [14] | PBM binding z-score [15] | PBM binding z-score [16] | PBM binding z-score [17] | PBM binding z-score [18] | PBM binding z-score [19] | PBM binding z-score [20]
TCATATAGGTAGAGGTGAAAGTCGAACGATATGA | 0.743 | 0.996 | -0.23 | 0.833 | -0.246 | 2.43 | 1.96 | 3.02 | 3.6 | 3.28 | 2.29 | 2.16 | 2 | 0.275 | 0.614 | 0.78 | 0.269 | 1.22 | 0.173 | 1.31
CCGACTGGGGCAAGATTACCATAACGCACAGCCA | -0.454 | -0.432 | -0.473 | -0.425 | -1.17 | -0.0466 | 1.17 | 0.422 | -0.715 | -0.513 | 2.97 | 2.41 | -0.0501 | -0.549 | -0.195 | -0.741 | -0.382 | -0.513 | -0.747 | 0.315
GCTGCTAGTTCAGGTTGGTCAGCTAACGGGTACG | -0.234 | -0.0295 | -0.196 | -0.351 | -0.495 | -0.285 | -0.479 | -0.127 | -0.906 | -0.226 | -0.103 | -0.56 | -0.826 | -0.845 | -0.918 | -0.166 | 0.0964 | -0.23 | -0.341 | 1.01
TCATATAGGTAAAGGTTAAAGTCGAACGATATGA | 2.25 | 3.83 | 0.888 | 2.89 | 0.157 | 4.34 | 5.57 | 5.57 | 5.06 | 5.73 | 3.98 | 4.07 | 1.37 | 1.86 | 1.53 | 2.1 | 0.481 | 3.21 | 1.26 | 2.67
TCTTGTAGATCAACAGGAGGTTAAGGAAGATCGA | 0.186 | 0.637 | -0.0408 | 0.484 | -0.341 | 1.24 | 0.0349 | 1.22 | 2.48 | 1.68 | 1.4 | 0.448 | 1.51 | 0.495 | 0.156 | 0.485 | -0.267 | 0.702 | 0.0704 | 0.516
CCTACTGGGGCAAGGTCATTGATCAGTCAAAGCA | 3.59 | 3.26 | 1.02 | 2.98 | -0.569 | 4.29 | 5.81 | 5.36 | 2.53 | 4.8 | 4.91 | 5.97 | 1.59 | 0.39 | 4.67 | 3.88 | 1.04 | 4.17 | 0.391 | 3.5
GCTAGAAGGCCATTTGGGTCACTCAATGACGGGC | 0.421 | 0.146 | -0.572 | 0.474 | -0.706 | 1.49 | 0.807 | 0.44 | -0.268 | -0.245 | 1.13 | 1.97 | -0.158 | -0.532 | 0.149 | 1.19 | 1.2 | 1.08 | -0.572 | 2.2
AGTCAAAGTTCAGGACGAGGTAACGTCAAGCACG | 4.26 | 3.98 | 1.22 | 1.77 | -0.0254 | 3.5 | 4.43 | 4.98 | 1.87 | 4.04 | -0.313 | 1.89 | 0.047 | -0.603 | 3.18 | 3.06 | 1.42 | 3.01 | 1.63 | 4.25

Reference: the supplement of paper PMC6555819
